From PubChem BioAssay AID1159580 (chemical genetic matrix, 2015)
The whole screen tested about 5,500 compounds, of which about 2,000 (36%) were called active. Another 18% or so got no clear call; they are omitted. Cut-off read from the data, not from the text of the source: active = normalized growth mostly below about 0.91 (no sharp cut-off); inconclusive = no clear call, values can overlap the other calls; inactive = mostly above about 0.92. Some of the results follow.

Assay: chemical genetic growth profiling, strain panel (AID 1159580);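 note: tested at 20 µM; growth read once vehicle control cultures reached saturation at 30 °C; 1 = growth at the plate median or of vehicle wells; lower values mean less growth of the strain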
Settings: growth OD

Measured: normalized growth

COc1ccc(-c2cc(=O)c3c(O)cc(O)cc3o2)cc1
inactive: S. cerevisiae deletion strains, locus YJR075W, strain HOC1, active compounds read low 0.976 | S. cerevisiae deletion strains, locus YKL009W, strain mrt4, active compounds read low 0.94 | S. cerevisiae deletion strains, locus YKL068W, active compounds read low 0.979 | S. cerevisiae deletion strains, locus YKL085W, strain MDH1 (second series), active compounds read low 0.98 | S. cerevisiae deletion strains, locus YKL085W, strain MDH1, active compounds read low 0.98 | S. cerevisiae deletion strains, locus YKL160W, strain elf1, active compounds read low 0.928 | S. cerevisiae deletion strains, locus YKL190W, strain CNB1, active compounds read low 0.985 | S. cerevisiae deletion strains, locus YKR001C, strain vps1, active compounds read low 0.991 | S. cerevisiae deletion strains, locus YKR026C, strain gcn3, active compounds read low 0.994 | S. cerevisiae deletion strains, locus YKR091W, strain srl3, active compounds read low 0.997 | S. cerevisiae deletion strains, locus YLL001W, strain dnm1, active compounds read low 0.954 | S. cerevisiae deletion strains, locus YLL026W, active compounds read low 0.997 | S. cerevisiae deletion strains, locus YLL041C, strain sdh2, active compounds read low 0.996 | S. cerevisiae deletion strains, locus YLR027C, strain aat2, active compounds read low 0.97 | S. cerevisiae deletion strains, locus YLR039C, strain RIC1, active compounds read low 0.975 | S. cerevisiae deletion strains, locus YLR058C, strain SHM2, active compounds read low 0.998 | S. cerevisiae deletion strains, locus YLR102C, strain apc9, active compounds read low 0.984 | S. cerevisiae deletion strains, locus YLR221C, strain rsa3, active compounds read low 0.986 | S. cerevisiae deletion strains, locus YLR258W, strain gsy2, active compounds read low 0.97 | S. cerevisiae deletion strains, locus YLR262C, strain YPT6 (second series), active compounds read low 0.908 | S. cerevisiae deletion strains, locus YLR262C, strain YPT6, active compounds read low 0.92 | S. cerevisiae deletion strains, locus YLR268W, strain sec22, active compounds read low 0.985 | S. cerevisiae deletion strains, locus YLR320W, strain mms22, active compounds read low 0.97 | S. cerevisiae deletion strains, locus YLR330W, strain CHS5, active compounds read low 0.989 | S. cerevisiae deletion strains, locus YLR342W, strain FKS1 (second series), active compounds read low 1.11 | S. cerevisiae deletion strains, locus YLR342W, strain FKS1, active compounds read low 1.01 | S. cerevisiae deletion strains, locus YLR357W, strain rsc2, active compounds read low 1.01 | S. cerevisiae deletion strains, locus YLR370C, strain arc18, active compounds read low 0.98 | S. cerevisiae deletion strains, locus YLR371W, strain rom2, active compounds read low 0.99 | S. cerevisiae deletion strains, locus YLR384C, strain iki3, active compounds read low 1.02 | S. cerevisiae deletion strains, locus YLR418C, strain cdc73, active compounds read low 0.957 | S. cerevisiae deletion strains, locus YML016C, strain PPZ1, active compounds read low 1.02 | S. cerevisiae deletion strains, locus YML032C, strain rad52, active compounds read low 1 | S. cerevisiae deletion strains, locus YML120C, strain ndi1, active compounds read low 0.952 | S. cerevisiae deletion strains, locus YML124C, strain tub3, active compounds read low 0.99 | S. cerevisiae deletion strains, locus YMR058W, strain fet3, active compounds read low 0.983 | S. cerevisiae deletion strains, locus YMR078C, strain ctf18, active compounds read low 0.981 | S. cerevisiae deletion strains, locus YMR125W, strain sto1, active compounds read low 0.979 | S. cerevisiae deletion strains, locus YMR129W, active compounds read low 0.991 | S. cerevisiae deletion strains, locus YMR205C, strain PFK2, active compounds read low 0.968 | S. cerevisiae deletion strains, locus YMR223W, strain ubp8, active compounds read low 0.982 | S. cerevisiae deletion strains, locus YMR231W, strain pep5, active compounds read low 1.01 | S. cerevisiae deletion strains, locus YMR263W, strain SAP30, active compounds read low 0.975 | S. cerevisiae deletion strains, locus YMR307W, strain GAS1, active compounds read low 1.21 | S. cerevisiae deletion strains, locus YNL067W, strain RPL9B, active compounds read low 0.946 | S. cerevisiae deletion strains, locus YNL071W, strain lat1, active compounds read low 0.952 | S. cerevisiae deletion strains, locus YNL209W, strain ssb2, active compounds read low 0.967 | S. cerevisiae deletion strains, locus YNL233W, strain BNI4, active compounds read low 0.984 | S. cerevisiae deletion strains, locus YNL248C, strain rpa49, active compounds read low 1.03 | S. cerevisiae deletion strains, locus YNL250W, strain rad50, active compounds read low 0.966 | S. cerevisiae deletion strains, locus YNL271C, strain bni1, active compounds read low 0.98 | S. cerevisiae deletion strains, locus YNL298W, strain CLA4, active compounds read low 0.994 | S. cerevisiae deletion strains, locus YNL307C, strain MCK1, active compounds read low 0.978 | S. cerevisiae deletion strains, locus YNL322C, strain KRE1 (second series), active compounds read low 0.984 | S. cerevisiae deletion strains, locus YNR049C, strain mso1, active compounds read low 0.994 | S. cerevisiae deletion strains, locus YNR052C, strain pop2, active compounds read low 0.973 | S. cerevisiae deletion strains, locus YOL012C, strain htz1 0.966 | S. cerevisiae deletion strains, locus YOL147C, strain pex11, active compounds read low 0.99 | S. cerevisiae deletion strains, locus YOR001W, strain rrp6, active compounds read low 1 | S. cerevisiae deletion strains, locus YOR061W, strain CKA2, active compounds read low 0.991 | S. cerevisiae deletion strains, locus YOR069W, strain VPS5, active compounds read low 1 | S. cerevisiae deletion strains, locus YOR070C, strain gyp1, active compounds read low 0.968 | S. cerevisiae deletion strains, locus YOR080W, strain dia2, active compounds read low 1 | S. cerevisiae deletion strains, locus YOR083W, strain WHI5, active compounds read low 0.917 | S. cerevisiae deletion strains, locus YOR106W, strain vam3, active compounds read low 0.93 | S. cerevisiae deletion strains, locus YOR136W, strain idh2, active compounds read low 0.984 | S. cerevisiae deletion strains, locus YOR144C, strain elg1, active compounds read low 1 | S. cerevisiae deletion strains, locus YOR184W, strain ser1, active compounds read low 0.978 | S. cerevisiae deletion strains, locus YOR231W, strain MKK1, active compounds read low 0.869 | S. cerevisiae deletion strains, locus YOR265W, strain rbl2, active compounds read low 0.984 | S. cerevisiae deletion strains, locus YOR270C, strain vph1, active compounds read low 0.95 | S. cerevisiae deletion strains, locus YOR290C, strain snf2, active compounds read low 0.868 | S. cerevisiae deletion strains, locus YOR316C, strain cot1, active compounds read low 0.987 | S. cerevisiae deletion strains, locus YPL051W, strain arl3, active compounds read low 0.963 | S. cerevisiae deletion strains, locus YPL055C, strain LGE1, active compounds read low 0.982 | S. cerevisiae deletion strains, locus YPL078C, strain atp4, active compounds read low 0.92 | S. cerevisiae deletion strains, locus YPL106C, strain sse1, active compounds read low 0.946 | S. cerevisiae deletion strains, locus YPL240C, strain hsp82, active compounds read low 0.994 | S. cerevisiae deletion strains, locus YPL241C, strain CIN2, active compounds read low 0.999 | S. cerevisiae deletion strains, locus YPR119W, strain clb2, active compounds read low 0.983 | S. cerevisiae deletion strains, locus YPR141C, strain kar3, active compounds read low 0.985 | S. cerevisiae deletion strains, locus YPR163C, strain tif3, active compounds read low 0.991 | S. cerevisiae deletion strains, locus YPR167C, strain met16, active compounds read low 0.985 | S. cerevisiae deletion strains, strain wtn01, active compounds read low 1 | S. cerevisiae strains, strain wild type, active compounds read low 0.991
active: S. cerevisiae deletion strains, locus YLR113W, strain HOG1, active compounds read low 0.694 | S. cerevisiae deletion strains, locus YNL183C, strain NPR1, active compounds read low 0.784 | S. cerevisiae deletion strains, locus YPL256C, strain CLN2, active compounds read low 0.756
